Results on 36 compounds are retold here after PubChem BioAssay (EPA / NIEHS).

Inconclusive results are not listed. A structure can be active in one record and inactive in another. Active and inactive are the calls of the source. Rule for the calls: active = hit-call score of the fitted dose curve at least 0.9, where 1 is the maximum; inconclusive = response in the unintended direction; inactive = score below 0.9.

Sequence of Retinoic acid receptor RXR-alpha (Homo sapiens) (P19793 whole entry, looked up, the tested form may be a part): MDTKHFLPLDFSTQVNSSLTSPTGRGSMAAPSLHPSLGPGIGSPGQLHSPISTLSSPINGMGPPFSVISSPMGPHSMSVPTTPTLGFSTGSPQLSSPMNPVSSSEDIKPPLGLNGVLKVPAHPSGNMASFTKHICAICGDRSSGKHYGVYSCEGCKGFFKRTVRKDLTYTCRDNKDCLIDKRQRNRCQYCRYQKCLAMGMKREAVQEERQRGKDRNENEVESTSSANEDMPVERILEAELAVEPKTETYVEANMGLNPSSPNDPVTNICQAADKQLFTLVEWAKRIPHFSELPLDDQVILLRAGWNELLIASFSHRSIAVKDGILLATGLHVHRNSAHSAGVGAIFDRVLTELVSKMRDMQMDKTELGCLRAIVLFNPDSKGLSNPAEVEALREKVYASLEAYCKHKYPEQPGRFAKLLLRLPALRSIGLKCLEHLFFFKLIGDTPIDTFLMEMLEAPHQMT

For one assay, the target named is Bile acid receptor (Homo sapiens) (UniProt Q96RI1). Description: OT_FXR_FXRSRC1_0480: Odyssey Thera (OT) 8-hour HEK293T Protein-Complementation Assay for Farnesoid X receptor/SRC-1 Co-activator (AID 2283383). An outline of the steps: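 HEK293T protein-fragment complementation assay: FXR and SRC-1 coactivator are fused to reporter fragments, and their interaction restores a fluorescent reporter. Readout was taken 8 h after dosing, with gain of signal fit relative to DMSO.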
Sequence of Bile acid receptor (Homo sapiens) (Q96RI1 whole entry, looked up, the tested form may be a part): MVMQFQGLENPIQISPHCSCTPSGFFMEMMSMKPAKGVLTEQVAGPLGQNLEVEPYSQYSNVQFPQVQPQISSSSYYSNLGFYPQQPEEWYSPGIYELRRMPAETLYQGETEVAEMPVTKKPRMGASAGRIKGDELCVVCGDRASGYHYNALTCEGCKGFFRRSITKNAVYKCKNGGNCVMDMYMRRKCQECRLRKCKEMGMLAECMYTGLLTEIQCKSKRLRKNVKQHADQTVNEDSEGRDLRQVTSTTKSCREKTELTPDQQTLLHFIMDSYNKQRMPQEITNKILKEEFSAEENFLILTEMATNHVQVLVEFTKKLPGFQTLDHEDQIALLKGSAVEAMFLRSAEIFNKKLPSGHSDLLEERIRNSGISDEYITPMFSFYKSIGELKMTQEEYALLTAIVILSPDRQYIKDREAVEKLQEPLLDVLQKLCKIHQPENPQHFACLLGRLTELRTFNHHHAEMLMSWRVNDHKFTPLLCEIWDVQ
With `CCCCC(CC)COC(=O)c1c(Br)c(Br)c(Br)c(Br)c1C(=O)OCC(CC)CCCC` (stereo not drawn), the compound was classed as inactive.

`Cc1ccc(N)cc1N`: the call was inactive.

`ClC1=C(Cl)C2(Cl)C3C(Cl)C(Cl)CC3C1(Cl)C2(Cl)Cl` (stereo not drawn): the compound was called inactive.

Turning to `CCOP(=S)(OCC)SCSCC`, the AC50 was 32.6 µM (active).

In the case of `CCCCc1ccccc1`, the call was inactive.

Take `O=P(Oc1ccccc1)(Oc1ccccc1)Oc1ccccc1`: the AC50 was 11.9 µM (active).

As to `CC(C)(C)OOC(C)(C)C`, the compound was classed as inactive.

Take `ClC(Cl)(Cl)c1ccccc1`: the outcome was inactive.

As for `O=NN1CCCC1`, the compound was classed as inactive.

Consider `CCCCN(CCCC)N=O`, for which the compound was called inactive.

`CC(C)(C)N(NC(=O)c1ccc(Cl)cc1)C(=O)c1ccccc1`: the AC50 was 70.1 µM (active).

For the compound `O=P(OCC(Br)CBr)(OCC(Br)CBr)OCC(Br)CBr` (stereo not drawn), the AC50 was 11.4 µM (active).

For the compound `O=S1(=O)OCC2C(CO1)C1(Cl)C(Cl)=C(Cl)C2(Cl)C1(Cl)Cl` (stereo not drawn), the AC50 was 49.3 µM (active).

Consider `O=C(O)C1C(C(=O)O)C2(Cl)C(Cl)=C(Cl)C1(Cl)C2(Cl)Cl` (stereo not drawn), for which the outcome was inactive.

With `Cc1ccc([N+](=O)[O-])cc1C`, the result was inactive.

For `CCCCc1ccc(O)cc1`, the result was inactive.

As for `O=C(CBr)OCc1ccccc1`, the compound was called inactive.

On to `CCNc1nc(Cl)nc(NC(C)(C)C)n1`, for which the compound was called inactive.

Turning to `CCC(C)(C)c1ccc(O)cc1`, the AC50 is 60.9 µM (active).

Take `O=[N+]([O-])c1ccc(Cl)c(Cl)c1`: the outcome was inactive.

With `O=S(=O)(c1ccc(O)cc1)c1ccc(O)cc1`, the call was inactive.

On to `CCCCC(CC)COP(=O)(Oc1ccccc1)Oc1ccccc1` (stereo not drawn), for which the AC50 is 2.85 µM (active).

As for `CCCCN(CC)C(=O)SCCC`, the compound was called inactive.

Take `CCOc1ccc(C(C)(C)COCc2cccc(Oc3ccccc3)c2)cc1`: the compound was classed as inactive.

With `CO/N=C(/C(=O)OC)c1ccccc1COc1ccccc1C`, the AC50 was 13.4 µM (active).

Take `c1nc[nH]n1`: the call was inactive.

A further assay has the same target. In words: OT_FXR_FXRSRC1_1440: Odyssey Thera (OT) 24-hour HEK293T Protein-Complementation Assay for Farnesoid X receptor/SRC-1 Co-activator (AID 2283384). Put shortly:
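HEK293T cells, 24 h after chemical dosing. FXR–SRC-1 coactivator interaction read as fluorescence from protein-fragment complementation of a split reporter. Gain of signal fitted against DMSO baseline.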
Turning to `CCN(CC)c1ccccc1`, the result was inactive.

Regarding `CCCCC(CC)COC(=O)c1c(Br)c(Br)c(Br)c(Br)c1C(=O)OCC(CC)CCCC` (stereo not drawn), the result was inactive.

On to `Cc1ccc(N)cc1N`, for which the result was inactive.

On to `CCOP(=S)(OCC)SCSCC`, for which the call was inactive.

For `O=P(Oc1ccccc1)(Oc1ccccc1)Oc1ccccc1`, the compound was classed as inactive.

As to `OCC1CO1` (stereo not drawn), the compound was called inactive.

Regarding `ClC(Cl)(Cl)c1ccccc1`, the outcome was inactive.

In the case of `O=NN1CCCC1`, the outcome was inactive.

As for `CC(C)(C)N(NC(=O)c1ccc(Cl)cc1)C(=O)c1ccccc1`, the outcome was inactive.

Regarding `O=P(OCC(Br)CBr)(OCC(Br)CBr)OCC(Br)CBr` (stereo not drawn), the concentration at half-maximal activity (AC50) was 29 µM (active).

With `O=S1(=O)OCC2C(CO1)C1(Cl)C(Cl)=C(Cl)C2(Cl)C1(Cl)Cl` (stereo not drawn), the AC50 was 50 µM (active).

Turning to `O=C(O)C1C(C(=O)O)C2(Cl)C(Cl)=C(Cl)C1(Cl)C2(Cl)Cl` (stereo not drawn), the outcome was inactive.

For `Cc1ccc([N+](=O)[O-])cc1C`, the outcome was inactive.

As for `CCCCc1ccc(O)cc1`, the AC50 is 67.9 µM (active).

Regarding `CCNc1nc(Cl)nc(NC(C)(C)C)n1`, the result was inactive.

Regarding `CCOC(=O)c1ccccc1N`, the result was inactive.

Turning to `CCC(C)(C)c1ccc(O)cc1`, the outcome was inactive.

For `O=[N+]([O-])c1ccc(Cl)c(Cl)c1`, the compound was classed as inactive.

With `CCCCC(CC)COP(=O)(Oc1ccccc1)Oc1ccccc1` (stereo not drawn), the call was inactive.

As to `CCCCN(CC)C(=O)SCCC`, the compound was classed as inactive.

Regarding `O=c1ssc(Cl)c1Cl`, the concentration at half-maximal activity (AC50) was 11.4 µM (active).

For the compound `CO/N=C(/C(=O)OC)c1ccccc1COc1ccccc1C`, the AC50 is 12.4 µM (active).

The next assay concerns the target Retinoic acid receptor RXR-alpha (Homo sapiens) (UniProt P19793). Description: OT_NURR1_NURR1RXRa_0480: Odyssey Thera (OT) 8-hour HEK293T Protein Complementation Assay for Nurr1/retinoid X receptor (RXR) (AID 2283385). Put shortly: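 HEK293T cells expressing Nurr1 and RXRα fused to reporter fragments (protein-fragment complementation); fluorescence measured 8 h after dosing. Gain of signal fitted relative to DMSO.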
For `Cc1ccc(N)cc1N`, the compound was classed as inactive.

For the compound `O=NN1CCCC1`, the compound was classed as inactive.

On to `O=P(OCC(Br)CBr)(OCC(Br)CBr)OCC(Br)CBr` (stereo not drawn), for which the compound was classed as inactive.

As for `CN(C)C(=O)Cl`, the compound was classed as inactive.

For `O=[N+]([O-])c1ccccc1`, the result was inactive.

Take `O=C(CBr)OCc1ccccc1`: the call was inactive.

Regarding `ClC(Cl)c1ccccc1`, the compound was called inactive.

With `CCC(C)(C)c1ccc(O)cc1`, the outcome was inactive.

With `CCOc1ccc(C(C)(C)COCc2cccc(Oc3ccccc3)c2)cc1`, the result was inactive.

Consider `CCCCOCC1CO1` (stereo not drawn), for which the compound was called inactive.

A further assay shares this target. In words: OT_NURR1_NURR1RXRa_1440: Odyssey Thera (OT) 24-hour HEK293T Protein Complementation Assay for Nurr1/retinoid X receptor (RXR) (AID 2283386). An outline of the steps:
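HEK293T protein-fragment complementation of Nurr1 and RXRα fused to reporter fragments; compounds 24 h. Fluorescence gain from reconstituted reporter fitted versus DMSO.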
`CCN(CC)c1ccccc1`: the compound was called inactive.

Regarding `CCCCC(CC)COC(=O)c1c(Br)c(Br)c(Br)c(Br)c1C(=O)OCC(CC)CCCC` (stereo not drawn), the result was inactive.

On to `Cc1ccc(N)cc1N`, for which the result was inactive.

`CCCCc1ccccc1`: the outcome was inactive.

Consider `CCCCCCCc1ccc(O)cc1`, for which the AC50 is 50 µM (active) and the compound was classed as inactive.

Regarding `O=P(Oc1ccccc1)(Oc1ccccc1)Oc1ccccc1`, the call was inactive.

With `OCC1CO1` (stereo not drawn), the outcome was inactive.

As for `CC(C)(C)OOC(C)(C)C`, the compound was classed as inactive.

Regarding `CCCCN(CCCC)N=O`, the outcome was inactive.

On to `CC(C)(C)N(NC(=O)c1ccc(Cl)cc1)C(=O)c1ccccc1`, for which the call was inactive.

Take `O=P(OCC(Br)CBr)(OCC(Br)CBr)OCC(Br)CBr` (stereo not drawn): the AC50 is 73.9 µM (active).

As for `O=[N+]([O-])c1ccccc1`, the compound was called inactive.

As for `Cc1ccc([N+](=O)[O-])cc1C`, the outcome was inactive.

Consider `CCCCc1ccc(O)cc1`, for which the call was inactive.

With `O=C(CBr)OCc1ccccc1`, the call was inactive.

With `CCNc1nc(Cl)nc(NC(C)(C)C)n1`, the call was inactive.

In the case of `CCOC(=O)c1ccccc1N`, the call was inactive.

With `CCC(C)(C)c1ccc(O)cc1`, the concentration at half-maximal activity (AC50) is 66.4 µM (active).

On to `CCCCC(CC)COP(=O)(Oc1ccccc1)Oc1ccccc1` (stereo not drawn), for which the AC50 is 82.1 µM (active).

As for `CCCN(CCC)c1c([N+](=O)[O-])cc(C(C)C)cc1[N+](=O)[O-]`, the AC50 is 80.9 µM (active) and the compound was classed as inactive.

`CCOc1ccc(C(C)(C)COCc2cccc(Oc3ccccc3)c2)cc1`: the outcome was inactive.

For `CCCCOCC1CO1` (stereo not drawn), the compound was called inactive.

For `c1nc[nH]n1`, the call was inactive.
